This is a sample that favours compounds with a hit; in the whole collection about 4.1% have one here.
ABHD5-PLIN5 inh: ABHD5-PLIN5 protein interaction inhibition. Q00G26+Q8WTS1. Split G. princeps luciferase complementation, luminescence, 4 h. inhibition, % at 4 µM. 360,000 tested, 0.78% active. AID 602281;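 active = inhibition above the mean inhibition across every tested compound plus 3 SD, cut at about 22% in these data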;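 note: 0% = DMSO only wells and the 100% control is not disclosed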
LEDGF integ inh: blocks HIV-1 LEDGF/p75-dependent DNA integration | TR-FRET IN-LEDGF/p75 DNA integration, Eu/Cy5 | inhibition, % at 3.7 µM | 370,000 tested, 0.64% active;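 active = inhibition above the screen-wide mean plus 3 SD, cut at about 13% in these data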;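 note: signal is the Cy5 over europium emission ratio at 671 and 618 nm; 0% = plate median of compound wells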
rCAG RNA binder: r(CAG) repeat RNA binding; 370,000 tested, 1.3% active; inhibition, % at 3 µM; TO-PRO-1 dye displacement fluorescence;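 active = inhibition above the plate cutoff, the mean of all test compounds on that plate plus 3 SD, cut at about 35% in these data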;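 note: 0% = DMSO alone and 100% = 100 µM mitoxantrone as full dye displacement; higher means more dye released from RNA so lower well fluorescence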
UHRF1 MBD2 ctr: UHRF1 methyl-DNA binding inhibition; Q96T88; UHRF1 binding to methylated oligo, TR-FRET; inhibition, % at 4.4 µM; 370,000 tested, 0.75% active; in the data active = inhibition above about 21%;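 note: UHRF1 SRA domain binding a hemimethylated CpG hairpin DNA probe; 0% = median of test compound wells and 100% = reference inhibitor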
PRMT1 FP inh: blocks human protein arginine methyltransferase 1. recombinant PRMT1, activity-based probe fluorescence polarization. inhibition, % at 2.79 µM. 370,000 tested, 1.3% active;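 active = inhibition above about 21% made by adding two undisclosed values, limit read from the data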
MBD2 DNA inh: MBD2-methylated oligo binding inhibition; TR-FRET, MBD2 binding to methylated oligonucleotide; inhibition, % at 4.4 µM; 370,000 tested, 0.31% active; AID 686964; in the data active = inhibition above about 13%
Target sequence (Q9UBB5 whole entry, looked up): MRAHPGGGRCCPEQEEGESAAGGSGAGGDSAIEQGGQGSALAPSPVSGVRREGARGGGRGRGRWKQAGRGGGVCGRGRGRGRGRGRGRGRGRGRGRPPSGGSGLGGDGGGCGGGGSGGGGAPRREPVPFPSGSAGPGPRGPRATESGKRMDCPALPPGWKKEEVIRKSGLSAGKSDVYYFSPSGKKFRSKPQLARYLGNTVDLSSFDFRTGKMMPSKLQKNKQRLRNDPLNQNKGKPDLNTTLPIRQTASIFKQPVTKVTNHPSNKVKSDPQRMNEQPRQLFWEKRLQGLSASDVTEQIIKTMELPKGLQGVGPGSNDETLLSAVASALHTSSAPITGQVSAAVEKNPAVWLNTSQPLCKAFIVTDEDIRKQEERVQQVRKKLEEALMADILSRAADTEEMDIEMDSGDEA
ABHD5 PLIN5 conf: ABHD5-PLIN5 interaction inhibition, confirmed; biochemical ABHD5-PLIN5 interaction, luminescence; shares compounds with ABHD5-PLIN5 inh; inhibition, % at 4 µM; 2,200 tested, 67% active; in the data active = inhibition above about 23%;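 note: 0% = DMSO vehicle wells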
HNF4 counter: HNF4 split-luciferase signal hit, counter-screen; shares compounds with ABHD5-PLIN5 inh; inhibition, % at 4 µM; AID 651674; 2,200 tested, 77% active; HNF4 dimerization, luminescence, biochemical;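 active = mean inhibition across replicate wells exceeding the computed hit threshold, cut at about 13% in these data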;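 note: light from luciferase halves that rejoin when HNF4 fusion proteins dimerize; 0% = DMSO only wells and the 100% control is not given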
An asterisk follows results filed as active; . = no result shown.

SMILES	ABHD5-PLIN5 inh	LEDGF integ inh	rCAG RNA binder	UHRF1 MBD2 ctr	PRMT1 FP inh	MBD2 DNA inh	ABHD5 PLIN5 conf	HNF4 counter
CC(C)(C)S(=O)(=O)N1C[C@@H]2CC(=O)C(CCO)=C2[C@H]1CCO	.	3	0	1	5	-3	.	.
CSc1sc(-c2ccnc(SCC(=O)C(C)(C)C)n2)c2c1C(=O)CC(C)(C)C2	23*	4	6	2	1	-1	-5	-5
COCCCNC(=O)C[C@H]1C[C@@]2(C(=O)OC)C(=C[C@H](C3CCCC3)O[C@@H]2C)N(Cc2ccco2)C1=O	.	3	-1	-1	1	0	.	.
O=C(NCCc1c[nH]c2ccccc12)OCc1cn(-c2ccc(F)cc2F)nn1	.	-1	4	6	-6	-4	.	.
CCOC(=O)c1nc(S(C)(=O)=O)ncc1Cl	55*	0	0	1	4	7	56*	90*
CO[C@@]12[C@H](COC(N)=O)C3=C(C(=O)C(C)=C(N)C3=O)N1C[C@@H]1N[C@@H]12	-3	1	3	4	-2	0	.	.
Cc1cccc(NC(=O)c2nc[nH]c2C(=O)N(C)CCO)c1	.	-4	1	-1	2	-5	.	.
COC(=O)[C@]1(CNC(=O)C(C)(C)C)CC(=O)N(C)[C@@H]1c1ccccc1	.	1	1	0	5	7	.	.
COc1ccccc1C(c1c(O)nc(SC)[nH]c1=O)c1c(O)nc(SC)[nH]c1=O	24*	-8	0	-1	8	5	49*	42*
O=C(O)c1cccc(NC2=C(Cl)C(=O)c3ccccc3C2=O)c1	38*	1	2	-3	8	-10	38*	24*
COC(=O)c1cc2c(c3c4ccccc4n(S(=O)(=O)c4ccc(C)cc4)c13)C(=O)N(CC(C)C)C2	.	0	19	-1	1	-5	.	.
CCOc1ccc2nc(Cl)c(/C=C/C(=O)c3ccco3)cc2c1	34*	2	5	12	0	11	93*	92*
C=C1C(=O)O[C@H]2[C@H]1[C@H](OC(=O)/C(C)=C\C)C[C@]1(CO1)[C@@H]1[C@H](OC(C)=O)C=C(C)[C@]21O	25*	7	10	8	-2	-5	46*	40*
Cc1cccc(NC(=S)N(CCCN2CCOCC2)Cc2cn(C)c3ccccc23)c1	23*	0	3	42*	1	1	1	-2
COc1ccc(CNC(=O)c2cccnc2Sc2ccc(Cl)cc2)cc1	89*	.	.	.	.	.	-6	10
O=C1CC2(CCN(C(=O)c3ccccc3F)CC2)Oc2ccccc21	5	0	-9	0	-1	-7	.	.
C=CCN1C(=O)[C@]2(OCCC=C[C@H]2C)c2cc(OC)ccc21	.	-2	-1	3	1	5	.	.
COc1ccc(CC2=CC(=O)c3ccccc3C2=O)cc1	85*	1	3	-5	79*	-5	100*	108*
N#Cc1ccc(/C=C/C(=O)c2ccco2)cc1	63*	-3	1	0	2	-3	93*	95*
O=C(/C=C/c1ccccc1O)c1ccco1	61*	2	0	-4	-5	0	83*	78*
CCCCC[C@H](C)N1C[C@H](COCc2ccccc2)Oc2cc(N3CC[C@@H](N(C)C)C3)ccc2S1(=O)=O	-1	1	2	1	-2	-2	.	.
Cc1cc2nc(-c3cccc(Br)c3)c(Cc3ccccc3)n2c(C)c1Br	28*	0	31	9	7	0	32*	17*
O=S(=O)(/C(=C\c1ccc(C(F)(F)F)cc1)c1nc2ccccc2[nH]1)c1ccccc1	86*	.	.	.	.	.	101*	96*
Cc1ccc(Cn2cc(CN3[C@H](C)COc4cc(Br)ccc4S3(=O)=O)nn2)cc1	.	4	-1	-5	-4	-1	.	.
O=C(/C=C/c1cccs1)c1cc(Cl)ccc1O	10	0	1	1	3	2	.	.
SMILES	ABHD5-PLIN5 inh	LEDGF integ inh	rCAG RNA binder	UHRF1 MBD2 ctr	PRMT1 FP inh	MBD2 DNA inh	ABHD5 PLIN5 conf	HNF4 counter
Cc1nc(SCC(=O)N2CCCc3ccccc32)c2oc3ccccc3c2n1	2	2	0	4	0	-1	.	.
COc1cc(OC)c(OC)cc1/C=C1\CCC/C(=C\c2cc(OC)c(OC)cc2OC)C1=O	7	1	11	0	2	-6	.	.
Cc1cc(Oc2cccnc2)ccc1NC(=O)Cc1c(C)[nH]c2ccccc12	.	-2	7	-2	0	1	.	.
COc1cccc(-c2nnc(SCC(=O)NCc3ccc4c(c3)OCO4)n2Cc2ccco2)c1	28*	1	5	-2	-1	-2	6	10
O=C(N[C@@H](Cc1cccnc1)C(=O)N1CCC[C@H]1C(=O)NCCc1ccccc1Cl)c1ccc(Cl)c(Cl)c1	.	-2	4	1	-1	3	.	.
CC1=CC2C(C(O)CC3(C)C2CC(C)C32OCOC23COCO3)C2(C)C/C(=C\O)C(=O)C=C12 (configuration not stated)	32*	7	19	-3	4	-1	42*	9
Cc1ccc(CN2C(=O)C(=O)c3cc(C)ccc32)cc1	30*	3	1	-1	0	-4	25*	43*
Cc1ccccc1NC(=O)c1nc(S(C)(=O)=O)ncc1Cl	38*	4	1	-2	6	-2	59*	85*
O=C(CCCn1cc([N+](=O)[O-])cn1)NC1CCCCCC1	99*	3	0	-3	-3	-4	-5	5
CCCCC[C@@H](C)N1C[C@@H](COCc2ccccc2)Oc2cc(N3CC[C@@H](N(C)C)C3)ccc2S1(=O)=O	28*	-3	3	4	3	2	2	-5
O=[N+]([O-])c1ccc(Sc2ncccn2)c([N+](=O)[O-])c1	-1	1	-1	0	2	-2	.	.
O=c1[nH][nH]c2c1[C@H](c1ccccc1)O[C@H](C1CCCCC1)C2	31*	1	14	-7	2	0	34*	44*
O=C(C[n+]1cccc(CNC(=O)c2ccc(OC(F)F)cc2)c1)Nc1cccc(C(F)(F)F)c1	32*	0	10	-2	-1	1	24*	3
COc1ccccc1Cc1c(-c2ccc(C)cc2)nc2ccc(Cl)cn12	-6	-5	17	18	-3	1	.	.
COC(=O)[C@]12C[C@H](CC(=O)N3CCCCC3)C(=O)N(Cc3ccco3)C1=C[C@H](C1CCCC1)O[C@@H]2C	.	5	-1	2	-1	0	.	.
